Test systems include HCT-15 colon; HT29 colon; SNB-75 CNS; SNB-19 CNS; U251 CNS; PC-3 prostate; SK-MEL-5 melanoma; UACC-62 melanoma; LOX IMVI melanoma; SK-MEL-28 melanoma; SK-MEL-2 melanoma; EKVX NSCLC; SN12C renal; UO-31 renal; TK-10 renal; ACHN renal; CAKI-1 renal; A498 renal; CCRF-CEM leukemia; MOLT-4 leukemia.
What all share (assay): NCI-60 one-dose screen, 48 h (100 = growth as untreated, 0 = no growth, -100 = all killed)
Holding throughout (settings): 10 µM unless noted

The panel holds about 83,000 compounds, 20% with a hit somewhere; the sample as a whole holds those more often.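 Method: cells in 96-well plates; compound added at one concentration; 48 h incubation; percent growth measured; values under 10 scored active.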 A number with no mark means an inactive call. The source made the active and inactive calls.

Regarding `NNC(=S)N/N=C/c1ccccn1`, the growth in the assay with HCT-15 colon was 26.7%; in the assay with HT29 colon, 36%; in the assay on SNB-75 CNS it was 59.6%; with SNB-19 CNS, 48.3%; in the assay on U251 CNS it was 28.4%; in the assay with PC-3 prostate, 32.9%. The growth was 30.2% with SK-MEL-5 melanoma; 20.7% with UACC-62 melanoma; 13.2% with LOX IMVI melanoma; 56.3% in the assay on SK-MEL-28 melanoma; 59.6% in the assay on SK-MEL-2 melanoma; 31.6% in the assay on EKVX NSCLC. Moreover, the growth with SN12C renal was 30%; in the assay on UO-31 renal it was 14.7%; in the assay on TK-10 renal, 46.9%; in the assay on ACHN renal, 17%; in the assay on CAKI-1 renal, 14.2%; with A498 renal, 70.4%. For the same molecule, the growth with CCRF-CEM leukemia and in the assay on MOLT-4 leukemia was 12% throughout.

Regarding `CC12CCC(/C(=C/NNc3ccc([N+](=O)[O-])cc3[N+](=O)[O-])C1=O)C2(C)C` (stereo not given), the growth is 23% in the assay with HCT-15 colon; 52.6% with HT29 colon; 136% with SNB-75 CNS; 94.1% with SNB-19 CNS; 58.4% with U251 CNS; 59.5% in the assay with PC-3 prostate. Besides, the growth was 65.5% in the assay on SK-MEL-5 melanoma; 64.5% in the assay on UACC-62 melanoma; 56.5% in the assay with LOX IMVI melanoma; 83.5% in the assay with SK-MEL-28 melanoma; 38.4% in the assay on SK-MEL-2 melanoma; 90.8% with EKVX NSCLC. Besides, the growth in the assay with SN12C renal was 73.1%; with UO-31 renal it was 55.2%; with TK-10 renal it was 96.8%; in the assay on ACHN renal it was 34.3%; in the assay with CAKI-1 renal it was 46.8%; in the assay on A498 renal, 88.5%. The growth was 47.4% with CCRF-CEM leukemia and 41.3% in the assay on MOLT-4 leukemia.

As for `O=C1CCC(C(=O)NN(c2ccccc2)c2ccccc2)N1` (stereo not given), the growth was 103% in the assay on HCT-15 colon; 111% with HT29 colon; 89.2% with SNB-75 CNS; 100% in the assay on SNB-19 CNS; 103% in the assay on U251 CNS; 14.3% in the assay on PC-3 prostate. Moreover, the growth was 106% in the assay on SK-MEL-5 melanoma; 94.4% in the assay with UACC-62 melanoma; 95% in the assay on LOX IMVI melanoma; 109% in the assay on SK-MEL-28 melanoma; 105% in the assay with SK-MEL-2 melanoma; 102% in the assay on EKVX NSCLC. In addition, the growth in the assay with SN12C renal is 97.8%; in the assay with UO-31 renal, 85.5%; in the assay on TK-10 renal, 82.8%; in the assay on ACHN renal, 103%; in the assay with CAKI-1 renal, 78%; with A498 renal it was 103%. Further, the figures for the growth in the assay on CCRF-CEM leukemia and in the assay on MOLT-4 leukemia were 22% and 50%, respectively.

Regarding `CCC(CC)(N(CC(=O)O)CC(=O)O)C(CC)(CC)N(CC(=O)O)CC(=O)O`, the growth in the assay with HCT-15 colon was 131%; with HT29 colon it was 89.9%; with SNB-75 CNS, 108%; with SNB-19 CNS, 107%; with U251 CNS, 102%; with PC-3 prostate it was 85.1%. In addition, the growth in the assay with SK-MEL-5 melanoma was 105%; in the assay on UACC-62 melanoma, 102%; with LOX IMVI melanoma, 98.6%; in the assay with SK-MEL-28 melanoma it was 108%; in the assay with SK-MEL-2 melanoma, 112%; in the assay with EKVX NSCLC it was 117%. The growth with SN12C renal was 94.8%; with UO-31 renal it was 103%; with TK-10 renal, 103%; with ACHN renal it was 116%; with CAKI-1 renal, 98.4%; with A498 renal, 126%. Moreover, the values for the growth in the assay on CCRF-CEM leukemia and in the assay on MOLT-4 leukemia were 93% and 107%, respectively.

Consider `Cc1ccc(/C=C(\C#N)C(=O)Nc2ncc(Cc3cc(Cl)ccc3Cl)s2)o1`, for which the growth in the assay with HCT-15 colon was 59%; in the assay with HT29 colon, 97%; in the assay with SNB-75 CNS, -0.376% (active); in the assay with SNB-19 CNS it was 27.6%; in the assay with U251 CNS, 32.2%; with PC-3 prostate, 38.8%. In addition, the growth with SK-MEL-5 melanoma is 51.6%; in the assay on UACC-62 melanoma, 6.39% (active); in the assay with LOX IMVI melanoma, 11.9%; in the assay with SK-MEL-28 melanoma, 88.9%; in the assay with SK-MEL-2 melanoma, 45.9%; in the assay on EKVX NSCLC, 60.4%. The growth is 58.9% with SN12C renal; 31.7% in the assay on UO-31 renal; 44.1% in the assay on TK-10 renal; 45.4% in the assay on ACHN renal; 23.7% with CAKI-1 renal; 40.5% with A498 renal. Besides, the values for the growth in the assay with CCRF-CEM leukemia and in the assay with MOLT-4 leukemia were 55.4% and 40.7%, respectively.

Regarding `COc1ccc(-c2ccc(-c3ccc(C(=N)N)cn3)s2)cc1`, the growth in the assay on HCT-15 colon is 19.9%; with HT29 colon, 16.1%; in the assay on SNB-75 CNS it was 105%; with SNB-19 CNS, 88.6%; with U251 CNS, 15.3%; in the assay with PC-3 prostate, 65.5%. Moreover, the growth in the assay with SK-MEL-5 melanoma is 85%; with UACC-62 melanoma it was 101%; with LOX IMVI melanoma, 55%; in the assay with SK-MEL-28 melanoma, 109%; with SK-MEL-2 melanoma, 104%; in the assay on EKVX NSCLC, 95.6%. In addition, the growth was 86.7% with SN12C renal; 81.2% in the assay on UO-31 renal; 109% in the assay with TK-10 renal; 92% in the assay on ACHN renal; 87.9% with CAKI-1 renal; 98.8% in the assay on A498 renal. Besides, the growth in the assay on CCRF-CEM leukemia was 4.28% (active); in the assay on MOLT-4 leukemia, 49.1%.

Turning to `CCCCCCC(CCCC)COC(=O)c1ccc(Cl)cc1` (stereo not given), the growth was 107% in the assay on HCT-15 colon; 121% in the assay with HT29 colon; 95% in the assay on SNB-75 CNS; 109% in the assay with SNB-19 CNS; 113% in the assay on U251 CNS; 96.5% in the assay with PC-3 prostate. Also, the growth was 96.5% with SK-MEL-5 melanoma; 98.7% in the assay with UACC-62 melanoma; 103% in the assay on LOX IMVI melanoma; 112% with SK-MEL-28 melanoma; 109% in the assay on SK-MEL-2 melanoma; 112% with EKVX NSCLC. Also, the growth in the assay with SN12C renal is 105%; with UO-31 renal it was 98%; in the assay on TK-10 renal, 110%; with ACHN renal, 110%; with CAKI-1 renal, 100%; in the assay with A498 renal, 93.9%. The figures for the growth in the assay with CCRF-CEM leukemia and with MOLT-4 leukemia were 105% and 98.8%, respectively.

The record behind these values is PubChem BioAssay (NCI).
